PubChem BioAssay (EPA / NIEHS)
Inconclusive results are not listed. Active and inactive are the calls of the source. How the source made its calls: active means hit-call score of the fitted dose curve at least 0.9, where 1 is the maximum; inconclusive means response in the unintended direction; inactive means score below 0.9.

Assay: ACEA_ER_AUC_viability: ACEA Biosciences xCELLigence Real-Time Cell Analysis on Estrogen Receptor Agonism for Viability (AID 2283782);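 further: hit means loss of impedance signal meaning reduced cell growth or viability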
How it was run: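 Viability endpoint: reduced impedance area under the curve relative to DMSO, recorded by real-time electrode sensing over ~80 h of continuous exposure. Duplicate plates of T47D in hormone-depleted medium; eight concentrations, 1:4 dilutions, 100 uM maximum.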

CCCC(=O)OCCc1ccccc1
AC50: 25.7 µM (active)

CC(C)OCCO
outcome: inactive

CCCCN(CCCC)C(=O)N(CCCC)CCCC
AC50: 80.4 µM (active)

CC(C)CCOC(=O)c1ccccc1
outcome: inactive

CCCC[O][Al]([O]CCCC)[O]CCCC
AC50: 59.3 µM (active)

C=CCN(CC=C)CC=C
AC50: 61.2 µM (active)

CCCCCCCCCCCCCCCC(=O)OC/C=C(C)/C=C/C=C(C)/C=C/C1=C(C)CCCC1(C)C
AC50: 40 µM (active)

CC/C=C\CC/C=C/CO
AC50: 50 µM (active)

CCCCCCOC(=O)CCC
outcome: inactive

Cc1ccc(N)c(S(=O)(=O)O)c1
outcome: inactive

CCCCCCC(O)CCCCCCCCCCC(=O)O (stereo not drawn)
outcome: inactive

CC(=O)CC(=O)Nc1ccc(C)cc1C
outcome: inactive

N#Cc1cscn1
outcome: inactive

Nc1ccc(NCCO)c([N+](=O)[O-])c1
outcome: inactive

Cc1occc(=O)c1OC(=O)C(C)C
outcome: inactive

Cc1cc(CCC(=O)OCCOCCOCCOC(=O)CCc2cc(C)c(O)c(C(C)(C)C)c2)cc(C(C)(C)C)c1O
outcome: inactive

COC(C)(C)CCCC(C)CC=O (stereo not drawn)
AC50: 50 µM (active)

CCOc1ccc(NC(=O)CC(C)=O)cc1
outcome: inactive

NC(=S)NNC(N)=S
outcome: inactive

c1ccc(CCc2ccccc2)cc1
outcome: inactive

COc1cccc(OC)c1O
outcome: inactive

C=C(C)[C@H]1CC=C(C)C(=O)C1
outcome: inactive

COC(C)(C)CC(C)=O
outcome: inactive

CCCCCCCC(=O)OCCCCCC
outcome: inactive

C/C=C(\C)C(=O)OCCc1ccccc1
AC50: 67.4 µM (active)

C=CC(=C)CCCC(C)(C)OC(C)=O
outcome: inactive

CCCCCc1ccco1
AC50: 35 µM (active)

NC1CCCCC1N (stereo not drawn)
AC50: 77.1 µM (active)

CC(=O)c1c(C)c([N+](=O)[O-])c(C(C)(C)C)c([N+](=O)[O-])c1C
outcome: inactive

O=C(CS)OCCOC(=O)CS
AC50: 82.2 µM (active)

O=C(O)CCCCCCCCCCCC(=O)O
AC50: 50 µM (active)

CC1=CC[C@@]23C[C@@H]1C(C)(C)[C@@H]2CC[C@H]3C
AC50: 78.5 µM (active)

CC1(C)C2=CCCC(C)(C)[C@]23CC[C@H]1C3
AC50: 78.4 µM (active)

C1=CC2C3C=CC(C3)C2C1 (stereo not drawn)
outcome: inactive

COC(=O)c1ccc(C)cc1C1=NC(C)(C(C)C)C(=O)N1 (stereo not drawn) (tested in a mixture with another compound)
outcome: inactive

CCOC(=O)C(C#N)=C(c1ccccc1)c1ccccc1
outcome: inactive

COCCOC(=O)c1ccccc1C(=O)OCCOC
outcome: inactive

CCc1ncc(C)[nH]1
outcome: inactive
